Results: ChEMBL document CHEMBL1961873, “Compounds: GSK PKIS; Assays: Nanosyn kinase panel” (2012)

biological target: T1, Phosphatidylinositol 4,5-bisphosphate 3-kinase catalytic subunit delta isoform (Homo sapiens) (UniProt O00329); settings: at 1 µM;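 note: reported values are mean percent inhibition of PI3K-delta activity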
T1 sequence (whole entry): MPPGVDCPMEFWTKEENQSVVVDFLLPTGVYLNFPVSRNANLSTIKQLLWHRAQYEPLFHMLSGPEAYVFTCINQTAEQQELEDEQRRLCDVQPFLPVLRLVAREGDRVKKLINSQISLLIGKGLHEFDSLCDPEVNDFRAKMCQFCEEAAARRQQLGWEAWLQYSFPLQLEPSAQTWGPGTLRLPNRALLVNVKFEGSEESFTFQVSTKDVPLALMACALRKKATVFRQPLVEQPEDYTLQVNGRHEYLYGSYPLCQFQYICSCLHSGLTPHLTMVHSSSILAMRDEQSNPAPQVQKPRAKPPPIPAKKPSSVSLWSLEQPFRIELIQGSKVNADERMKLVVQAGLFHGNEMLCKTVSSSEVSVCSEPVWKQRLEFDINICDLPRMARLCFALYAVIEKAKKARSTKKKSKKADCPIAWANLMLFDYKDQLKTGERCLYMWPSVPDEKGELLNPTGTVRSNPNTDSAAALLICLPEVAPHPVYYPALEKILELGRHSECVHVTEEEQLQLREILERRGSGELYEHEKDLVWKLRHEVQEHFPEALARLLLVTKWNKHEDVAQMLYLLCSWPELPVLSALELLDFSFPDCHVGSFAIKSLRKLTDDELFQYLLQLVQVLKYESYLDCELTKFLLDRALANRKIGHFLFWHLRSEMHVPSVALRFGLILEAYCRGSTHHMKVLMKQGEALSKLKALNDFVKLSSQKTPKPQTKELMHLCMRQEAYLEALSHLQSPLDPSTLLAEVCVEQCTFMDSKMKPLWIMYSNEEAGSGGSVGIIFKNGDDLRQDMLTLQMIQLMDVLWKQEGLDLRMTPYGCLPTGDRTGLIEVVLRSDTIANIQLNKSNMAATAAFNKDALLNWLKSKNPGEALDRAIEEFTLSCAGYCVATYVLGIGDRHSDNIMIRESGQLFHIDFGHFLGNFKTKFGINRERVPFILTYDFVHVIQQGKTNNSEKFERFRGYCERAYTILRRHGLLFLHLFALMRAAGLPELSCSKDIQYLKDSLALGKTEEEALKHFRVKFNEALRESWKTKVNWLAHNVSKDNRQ

Compound | inhibition [%]
ON=C1CCc2cc(-c3nc(C4CCNCC4)[nH]c3-c3ccncc3)ccc21 | 3.08
O=C1Nc2ccc(-c3cccnc3)cc2C1=Cc1cc(Br)c(O)c(Br)c1 | -3.91
CCOc1nccc2c1nc(-c1nonc1N)n2CC | 0.99
c1ccc(Cc2nc3ccc(Nc4ncnc5ccccc45)cc3[nH]2)cc1 | 0.62
O=C(Nc1ccc(Oc2ccc3[nH]c(NC(=O)c4ccco4)nc3c2)cc1)Nc1cc(C(F)(F)F)ccc1F | 2.96
FC(F)(F)c1ccc(-c2nn3ncccc3c2-c2ccnc(Nc3ccc4c(c3)OCCO4)n2)cc1 | 0.41
COc1cc2ncnc(Nc3ccc(C)c(O)c3)c2cc1OC | 4.88
c1ccc(Nc2ncc(-c3ccccc3)o2)cc1 | 4.99
Cc1ccc(NC(=O)CC2CC2)cc1-c1ccc(C(=O)NCC2CC2)cc1 | 1.78
OCc1ccc(-c2nc(-c3ccccn3)c(-c3ccc4c(c3)OCO4)[nH]2)cc1 | 3.07
Cc1ccc(Nc2ccnc(Nc3cccc(C(N)=O)c3)n2)cc1O | 9.7
CN(c1ccc(NC(=O)Nc2ccc(OC(F)(F)F)cc2)cc1)c1ccnc(Nc2cccc(S(N)(=O)=O)c2)n1 | 3.29
CN(C)C(=O)O[C@@H]1CN[C@@H](C#Cc2cc3ncnc(Nc4ccc(OCc5cccc(F)c5)c(Cl)c4)c3s2)C1 | 20.8
NS(=O)(=O)c1ccc(Nc2cc(-c3cccc(O)c3)n[nH]2)cc1 | 4.98
Cc1ccc2c(-c3ccnc(Nc4cccc(C(F)(F)F)c4)n3)c(-c3ccccc3)nn2n1 | 2
COC(=O)Nc1nc2cc(Oc3ccc(NC(=O)Nc4cccc(Br)c4)cc3)ccc2[nH]1 | 7.1
N#Cc1c(NC(=O)c2ccccc2F)sc2c1CCCC2 | 2.06

Compound | inhibition [%]
CN(C)CCCn1c(-c2nonc2N)nc2cnccc21 | 4.09
NS(=O)(=O)c1ccc(-c2cc3ccncc3cc2OCc2ccccc2)cc1 | 2.98
NS(=O)(=O)c1cccc(-c2cc3ccncc3cc2OCc2ccccc2)c1 | 5.47
N#Cc1cccc(Nc2nccc(-c3cnn4ncccc34)n2)c1 | 21.2
COc1cccc(-n2nc(C)c3c(N/N=C(\C)c4ccncc4)ncnc32)c1 | 6.02
Oc1cccc(-c2nc(-c3ccccc3)[nH]c2-c2ccncc2)c1 | 1.67
COc1cccc(-n2ncc3c(N/N=C/c4ccc(C)cc4)ncnc32)c1 | 5.9
COc1cccc(-n2ncc3c(N/N=C/c4ccc(S(C)(=O)=O)cc4)ncnc32)c1 | 2.43
NC(=O)c1sc(-n2cnc3ccccc32)cc1OCc1ccccc1Br | 4.24
Cc1cc(O)cc(C)c1/C=C/c1cncc(C(=O)N(C)C)c1 | 1.73
COc1cc(/C=N/Nc2ncnc3c2cnn3C(C)C)ccc1O | 71.3
NS(=O)(=O)c1ccc(N/N=C2\C(=O)Nc3ccc(Cl)cc32)cc1 | 0.13
Cc1cc(Cl)cc2c1NC(=O)C2=NNc1ccc(S(N)(=O)=O)cc1 | 4.67
NC(=O)c1cccc(Nc2nccc(Nc3cccc(F)c3)n2)c1 | -4.65
COc1cc2ncn(-c3cc(OCc4ccccc4S(C)(=O)=O)c(C#N)s3)c2cc1OC | 3.41
CCS(=O)(=O)c1ccc(OC)c(Nc2ncc(-c3cccc(OC)c3)o2)c1 | 3.98
CS(=O)(=O)Nc1cccc(-c2ccc3c(NC(=O)C4CC4)n[nH]c3c2)c1 | 4.97

biological target: Phosphatidylinositol 4-kinase beta (Homo sapiens) (UniProt Q9UBF8); settings: at 0.1 µM;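 note: values given are mean percent inhibition of PI4K-beta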
Sequence (Q9UBF8 2-816 limits assumed): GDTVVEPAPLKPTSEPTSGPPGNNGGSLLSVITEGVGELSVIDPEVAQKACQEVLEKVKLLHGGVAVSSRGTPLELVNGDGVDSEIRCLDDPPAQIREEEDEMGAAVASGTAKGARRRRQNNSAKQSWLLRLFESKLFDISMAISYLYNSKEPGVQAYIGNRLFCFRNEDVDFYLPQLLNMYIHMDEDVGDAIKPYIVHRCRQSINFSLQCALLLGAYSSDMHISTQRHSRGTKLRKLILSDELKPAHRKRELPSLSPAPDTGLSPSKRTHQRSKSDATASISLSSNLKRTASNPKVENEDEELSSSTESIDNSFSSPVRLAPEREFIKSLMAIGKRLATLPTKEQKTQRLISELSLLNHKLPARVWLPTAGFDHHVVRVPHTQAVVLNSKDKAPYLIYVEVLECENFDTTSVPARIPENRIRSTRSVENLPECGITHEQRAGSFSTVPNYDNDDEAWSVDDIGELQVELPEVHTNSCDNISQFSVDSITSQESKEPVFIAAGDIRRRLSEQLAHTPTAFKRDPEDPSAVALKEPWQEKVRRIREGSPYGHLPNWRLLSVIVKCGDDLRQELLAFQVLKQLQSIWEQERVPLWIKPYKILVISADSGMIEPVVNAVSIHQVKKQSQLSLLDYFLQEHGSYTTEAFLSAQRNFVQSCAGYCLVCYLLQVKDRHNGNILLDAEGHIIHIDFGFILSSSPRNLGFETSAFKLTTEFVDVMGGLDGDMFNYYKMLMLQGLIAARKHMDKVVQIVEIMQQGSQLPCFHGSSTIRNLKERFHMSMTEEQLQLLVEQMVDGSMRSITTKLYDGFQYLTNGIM

Compound | inhibition [%]
ON=C1CCc2cc(-c3nc(C4CCNCC4)[nH]c3-c3ccncc3)ccc21 | 2.07
O=C1Nc2ccc(-c3cccnc3)cc2C1=Cc1cc(Br)c(O)c(Br)c1 | 35.2
CCOc1nccc2c1nc(-c1nonc1N)n2CC | 7.22
c1ccc(Cc2nc3ccc(Nc4ncnc5ccccc45)cc3[nH]2)cc1 | -0.98
O=C(Nc1ccc(Oc2ccc3[nH]c(NC(=O)c4ccco4)nc3c2)cc1)Nc1cc(C(F)(F)F)ccc1F | 1.45
FC(F)(F)c1ccc(-c2nn3ncccc3c2-c2ccnc(Nc3ccc4c(c3)OCCO4)n2)cc1 | 1.96
COc1cc2ncnc(Nc3ccc(C)c(O)c3)c2cc1OC | -1.03
c1ccc(Nc2ncc(-c3ccccc3)o2)cc1 | 5.07
Cc1ccc(NC(=O)CC2CC2)cc1-c1ccc(C(=O)NCC2CC2)cc1 | -3.28
OCc1ccc(-c2nc(-c3ccccn3)c(-c3ccc4c(c3)OCO4)[nH]2)cc1 | -1.63
Cc1ccc(Nc2ccnc(Nc3cccc(C(N)=O)c3)n2)cc1O | 3.13
CN(c1ccc(NC(=O)Nc2ccc(OC(F)(F)F)cc2)cc1)c1ccnc(Nc2cccc(S(N)(=O)=O)c2)n1 | -1.47
CN(C)C(=O)O[C@@H]1CN[C@@H](C#Cc2cc3ncnc(Nc4ccc(OCc5cccc(F)c5)c(Cl)c4)c3s2)C1 | -2.99
NS(=O)(=O)c1ccc(Nc2cc(-c3cccc(O)c3)n[nH]2)cc1 | -1.18
Cc1ccc2c(-c3ccnc(Nc4cccc(C(F)(F)F)c4)n3)c(-c3ccccc3)nn2n1 | 0.44
COC(=O)Nc1nc2cc(Oc3ccc(NC(=O)Nc4cccc(Br)c4)cc3)ccc2[nH]1 | 0.03
N#Cc1c(NC(=O)c2ccccc2F)sc2c1CCCC2 | 0.79

Compound | inhibition [%]
CN(C)CCCn1c(-c2nonc2N)nc2cnccc21 | 0.95
NS(=O)(=O)c1ccc(-c2cc3ccncc3cc2OCc2ccccc2)cc1 | 3.31
NS(=O)(=O)c1cccc(-c2cc3ccncc3cc2OCc2ccccc2)c1 | -1.89
N#Cc1cccc(Nc2nccc(-c3cnn4ncccc34)n2)c1 | -5.91
COc1cccc(-n2nc(C)c3c(N/N=C(\C)c4ccncc4)ncnc32)c1 | -2.42
Oc1cccc(-c2nc(-c3ccccc3)[nH]c2-c2ccncc2)c1 | -5.44
COc1cccc(-n2ncc3c(N/N=C/c4ccc(C)cc4)ncnc32)c1 | -1.45
COc1cccc(-n2ncc3c(N/N=C/c4ccc(S(C)(=O)=O)cc4)ncnc32)c1 | -0.72
NC(=O)c1sc(-n2cnc3ccccc32)cc1OCc1ccccc1Br | 0.67
Cc1cc(O)cc(C)c1/C=C/c1cncc(C(=O)N(C)C)c1 | -2.1
COc1cc(/C=N/Nc2ncnc3c2cnn3C(C)C)ccc1O | -8.74
NS(=O)(=O)c1ccc(N/N=C2\C(=O)Nc3ccc(Cl)cc32)cc1 | 5.17
Cc1cc(Cl)cc2c1NC(=O)C2=NNc1ccc(S(N)(=O)=O)cc1 | -5.44
NC(=O)c1cccc(Nc2nccc(Nc3cccc(F)c3)n2)c1 | 3.27
COc1cc2ncn(-c3cc(OCc4ccccc4S(C)(=O)=O)c(C#N)s3)c2cc1OC | -5.13
CCS(=O)(=O)c1ccc(OC)c(Nc2ncc(-c3cccc(OC)c3)o2)c1 | 3.39
CS(=O)(=O)Nc1cccc(-c2ccc3c(NC(=O)C4CC4)n[nH]c3c2)c1 | -1.63
